Results: PubChem BioAssay (Tox21)
A number with no mark means an inactive call. The source made the active and inactive calls. Calls come from the whole dose curve.

Assay: qHTS assay to identify small molecule agonists of the estrogen related receptor (ERR) signaling pathway from Tox21 library (AID 1224849); note: nearly all actives have a fitted effect of over 15% in size
Conditions: ERR reporter cell line, ONE-Glo luciferase, 18 h; at 92.4 µM (top of the series) unless noted
Description: National Center for Advancing Translational Sciences [NCATS]
NIH Chemical Genomics Center [NCGC]
U.S. Environmental Protection Agency [EPA]
National Institutes of Environmental Health Sciences [NIEHS]
National Toxicology Program [NTP]
Estrogen related receptors (ERRs), the first orphan nuclear receptors discovered, play an important role in the control of cellular energy metabolism. ERRs are required for high-energy production in response to the environmental challenges. ERR-alpha was also identified as an adverse marker for breast cancer progression; ERR-alpha-positive tumors have a poor prognosis. To screen and to identify environmental compounds that perturb the ERR signaling pathways could provide valuable information for potential therapeutic or preventive measures in the treatment of metabolic disease. For identifying ERR agonists, ERR cell line (provided by NTP) has been used to screen Tox21 10K library.
The ERR cells were dispensed at 2,000 cells/5 ul/well in 1536-well white plates using a Multidrop dispenser. After the assay plates were incubated at a 37 C/5% CO2 incubator for 6 hours, 23 nL of compounds dissolved in DMSO, positive and negative controls or DMSO only was transferred to the assay plate by a pin tool. The plates were incubated at 37 C for 18 hours. 4 ul/well of One-Glo reagent was added into the assay plates using a Flying Reagent Dispenser. After 30-minute incubation at room temperature, the luminescence intensity in the plates was measured using a ViewLux plate reader.
% is set by controls: 0 for no effect and ±100 for the full control effect.

Row | Structure (SMILES) | activity change, positive = activation
1 | CCOC(=O)C1(c2ccccc2)CCN(CCc2ccc(N)cc2)CC1 | -11.7% [at 42.5 µM]
2 | CC1COC2(c3ccccc3Cl)c3cc(Cl)ccc3NC(=O)CN12 (stereo not given) | -27.8% [at 42.5 µM]
3 | Cc1cc(C)c(C(=O)P(=O)(C(=O)c2c(C)cc(C)cc2C)c2ccccc2)c(C)c1 | -2.99%
4 | N#CC(CCc1ccc(Cl)cc1)(Cn1cncn1)c1ccccc1 (stereo not given) | -69.7%
5 | Cc1nnc2n1-c1sc(CCC(=O)N3CCOCC3)cc1C(c1ccccc1Cl)=NC2 | 1.19% [at 42.5 µM]
6 | [O]=[Cd] | -14%
7 | CCOC(=O)CP(=O)(OCC)OCC | 4.99%
8 | C1CCC(C2CCCCC2)CC1 | -6.98%
9 | CCC(C)(C)c1cc(-n2nc3ccccc3n2)c(O)c(C(C)(C)CC)c1 | -66.5%
10 | CC(Oc1ccc(Oc2ncc(C(F)(F)F)cc2Cl)cc1)C(=O)O (stereo not given) | -29.5%
11 | CNC(=O)N(C)c1nc2ccccc2s1 | 89.8% (active)
12 | COc1cc(OC)nc(NC(=O)NS(=O)(=O)c2ncccc2OCC(F)(F)F)n1 | 9.4%
13 | CCCCCCI | -0.122%
14 | N#Cc1c(Cl)cccc1Cl | 7.33%
15 | CC(=O)C(Cl)Cl | 4.96%
16 | CN1CCC(O)(c2ccc(F)cc2)C(C(=O)c2ccc(F)cc2)C1 (stereo not given) | 0.426% [at 42.5 µM]
17 | CCCCN(CCCCO)N=O | -8.16%
18 | CCC(C)n1c(=O)[nH]c(C)c(Br)c1=O (stereo not given) | -4.95%
19 | COC(=O)c1ccccc1S(=O)(=O)NC(=O)N(C)c1nc(C)nc(OC)n1 | 6.39%
20 | COC(=O)C(C)Oc1ccc(Oc2ccc(Cl)cc2Cl)cc1 (stereo not given) | -14.6%

Row | Structure (SMILES) | activity change, positive = activation
21 | O=c1oc2ccccc2c(O)c1C1CCCc2ccccc21 (stereo not given) | -20.9%
22 | CC1CCCCC1NC(=O)Nc1ccccc1 (stereo not given) | 4.71%
23 | ClCCCN1CCN(c2cccc(Cl)c2)CC1 | -4.21% [at 42.5 µM]
24 | CC(COc1ccc(Oc2ccccc2)cc1)Oc1ccccn1 (stereo not given) | 0.411%
25 | CCC(Cl)[N+](=O)[O-] (stereo not given) | -7.71%
26 | CC(C)CC(N(C)C)C1(c2ccc(Cl)cc2)CCC1 (stereo not given) | 1.9% [at 42.5 µM]
27 | O=C(Nc1ccccc1)N(Cc1ccc(Cl)cc1)C1CCCC1 | -60.6%
28 | COc1cc(C[C@@H](C)N)c(OC)cc1C | -3.22%
29 | CC(C)COP(=O)(OCC(C)C)OCC(C)C | -2.2%
30 | CCCCCCBr | 0.352%
31 | CSc1ccc(C(=O)C(C)(C)N2CCOCC2)cc1 | -13.8%
32 | CC(=O)CCc1ccc2c(c1)OCO2 | -0.0233%
33 | C[C@H]1CCC[C@H](O)CCCCCc2cc(O)cc(O)c2C(=O)O1 | -54.5%
34 | CCCCC(=O)Cl | -5.15%
35 | CC1(C(=O)Nc2ccc(O)c(Cl)c2Cl)CCCCC1 | -35.4%
36 | N#CCBr | 0.914%
37 | Fc1ccc(C2(Cn3cncn3)OC2c2ccccc2Cl)cc1 (stereo not given) | -40.8%
38 | CNC(=O)Oc1ccccc1C1OCCO1 | 4.32%
39 | CC1=C(C(=O)O)N2C(=O)[C@@H](N)[C@H]2SC1 | 3.36% [at 19 µM]
40 | C#CCN1C(=O)COc2cc(F)c(N3C(=O)C4=C(CCCC4)C3=O)cc21 | -22.6%
